Assay outcomes: PubChem BioAssay, University of Kansas High Throughput Screening Laboratory
Shown is part of a subset that was picked to be rich in hits.
mHTT-CaM PPI inh = disrupts binding of mutant huntingtin to calmodulin; inhibition, % at 15 µM; AlphaScreen His-mHTT/GST-CaM binding, luminescence; hit rate 3.6% among 190,000; AID 1671202
Pf apPOL inh = Pf-apPOL DNA polymerase inhibition; Recombinant Pf-apPOL, molecular beacon fluorescence, 1.5 h; inhibition, % at 10 µM; hit rate 0.25% among 210,000
Numbers stand for hits; 0 = inactive; - = no result given. No stated cut-off is given here; in the data, active means inhibition above about 50%; inactive means the rest.

SMILES	mHTT-CaM PPI inh	Pf apPOL inh
O=C(CN1C(=O)/C(=C/c2ccccc2F)Sc2ccccc21)N1CCCCC1	0	0
COc1ccc(Cl)cc1NC(=O)CSc1nc(=O)n2cccc(C)c2n1	0	0
CN(C1CCCCC1)S(=O)(=O)c1cc(C(=O)Nc2ccccc2Cl)ccc1F	0	0
N#CC1=C(N)N(c2c(F)cccc2F)C2=C(C(=O)CCC2)C1c1ccc2c(c1)OCO2 (stereo not given)	0	0
COc1ccc(-n2nc3c(c2NC(=O)c2cccc(OC)c2)CSC3)cc1	0	0
CCC(=O)NCCc1csc(C2CCCN(C(=O)CC(C)C)C2)n1 (stereo not given)	0	0
O=C(Nc1ccc2c(N3CCCC3)ncnc2c1)c1cccc(Br)c1	0	0
c1coc(-c2nc3sc(-c4ccco4)nc3s2)c1	100	0
COc1cccc(C2=NN3C(C2)c2cccc(OC)c2OC32CCCCC2)c1 (stereo not given)	52	0
Cc1cc(C(=O)ON=C(N)c2ccc([N+](=O)[O-])o2)no1	-	0
COCCCNC(=O)c1cnn2c(C)c(Cc3ccc(Cl)cc3)c(C)nc12	90	0
O=C1c2ccccc2C(=O)c2c1oc1c3c(ccc21)OCN(CCc1ccccc1)C3	60.6	0
Cn1nc(-c2ccc(C=C(C#N)C(=O)c3ccco3)s2)cc1C(F)(F)F	-	0
Cc1ccc(CSc2nc3[nH]ncc3c(=O)n2-c2ccc(C)cc2)cc1	0	81.0
Cc1[nH]nc2c1C(c1ccccc1Br)CC(=O)N2 (stereo not given)	0	0
Cc1cccc(C(=O)Nc2ccc(N3CCN(C(=O)c4ccc(F)cc4)CC3)nc2)c1	0	0
O=C(NCc1ccco1)C1CCN(Cc2cc3ccccc3n2Cc2ccccc2)CC1	73	0
Cc1ccc(C(=O)N2CCc3nc(CNC(=O)C4CCC4)n(C)c3C2)cc1	0	0
Oc1ccc(-c2[nH]ncc2-c2ccc(F)cc2)c(O)c1	0	0
Cc1ccc(C(=O)N2CCc3sc(C(=O)N4CCN(c5ccccc5)CC4)cc3C2)cc1	0	0
COc1ccc(C=C2Oc3cc(OCC#N)ccc3C2=O)cc1OC	0	0
Cn1cc(C(c2ccco2)c2cn(C)c3ccccc23)c2ccccc21	58	0
Cc1nc(C)c(Cc2ccc(Cl)cc2)c(N2CCN(S(C)(=O)=O)CC2)n1	0	0
COc1ccc(CCNC(=O)CCC(=O)N2CCCn3nc(C)cc32)cc1OC	0	0
O=C(Nc1nccn(-c2cccc(Cl)c2)c1=O)c1ccccn1	0	0
SMILES	mHTT-CaM PPI inh	Pf apPOL inh
C=CCOc1ccc(/C=C2\SC(=N)N(c3nccs3)C2=O)cc1OCC	74	0
O=C(NC1CCCC1)C1c2ccccc2C(=O)N1Cc1ccccc1Cl (stereo not given)	53.0	0
CC1(C)C(C=C(Cl)Cl)C1C(=O)Nc1cccc(C(=O)O)c1 (stereo not given)	0	0
OC[C@@H]1[C@@H](c2ccccc2)C(c2ccccc2)=NN1c1ccccc1	0	0
CN(C)Cc1c(O)ccc2c(-c3ccccc3)cc(=O)oc12	0	0
CCCCCc1ccc(-c2ccc(Br)cc2)cc1	-	0
O=C(NC(Nc1cccc(Cl)c1)C(Cl)(Cl)Cl)c1cccc([N+](=O)[O-])c1 (stereo not given)	95.0	0
Cc1cccc(NC(=O)N2CCn3cccc3C2C(C)C)c1 (stereo not given)	0	0
CCN1C(=O)c2cccc3c(NC(=O)c4ccccc4[N+](=O)[O-])ccc1c23	0	0
CCN(CC)CCC(c1cc(OC)c(OC)c(OC)c1)c1c(OC)cc(OC)c2c1OC(=O)CC2c1ccc(N(C)C)cc1 (stereo not given)	69.3	0
COc1cc(C=C2Oc3cc(OC(=O)C(C)C)ccc3C2=O)cc(OC)c1OC	0	0
CN(C)c1ncncc1N1CCC(C(=O)N2CCN(c3cccc(Cl)c3)CC2)CC1	74	0
N#CC1=C(N)OC2=C(CCCC2)C1c1ccc(F)cc1 (stereo not given)	0	0
CCCCOc1ccc(C2NC(C(=O)O)CS2)cc1 (stereo not given)	0	0
Cc1cn(S(=O)(=O)c2c(C)c(C)cc(C)c2C)cn1	0	0
Cc1cc(C)n(-c2ccc(Nc3ccc(NC(=O)Nc4ccccc4)cc3)nn2)n1	0	0
O=C1N(Cc2ccccc2F)c2ccccc2C12OCCCO2	0	0
CC(C)(C)c1csc(NC(=O)c2ccc(N3CCOCC3)c([N+](=O)[O-])c2)n1	55	0
COc1ccccc1C(=O)N1CCc2c(c(C(=O)NCc3ccccc3)nn2C)C1	0	0
Cc1cc(C2C3=C(CC(C)(C)CC3=O)N=C3c4ccccc4C(=O)C32)cc(C)c1O (stereo not given)	0	0
Oc1ccc(Cl)cc1C1=NNC(c2ccc(Br)cc2)C1 (stereo not given)	75	0
O=C(c1ccc(Sc2cccc(Cl)c2)c([N+](=O)[O-])c1)N1CCC2(CC1)OCCO2	60	0
O=c1oc2ccc(Cl)cc2n1CNc1ccccc1F	0	63
CC(=O)CC1c2cc(F)ccc2C=C(c2ccsc2)N1c1ccc(C#Cc2cncn2C)cc1 (stereo not given)	75	0
O=C1NN(c2ccccc2)C(=O)C2C(c3ccccc3)C=CC(c3ccccc3)C12 (stereo not given)	0	0
SMILES	mHTT-CaM PPI inh	Pf apPOL inh
Cn1c(=O)oc2cc(-c3noc(CCc4ccccc4)n3)ccc21	0	0
O=C1OC(c2ccc(Cl)cc2)=C/C1=C\c1ccc(Br)o1	0	0
COCCN=C1Nc2ccccc2NC12CCCN(C(=O)c1ccc(OC)c(OC)c1)C2 (stereo not given)	0	0
O=C(Cc1nc(-c2ccccc2)n[nH]1)Nc1ccc(Cl)cc1	0	0
CCn1cc(CN2CCC(c3nncn3C(C)C)CC2)cn1	0	0
CC(=O)N1N=C(c2c(-c3ccccc3)c3cc(Br)ccc3[nH]c2=O)CC1c1ccco1 (stereo not given)	95	0
Cc1nc(-c2cccs2)c(CCC(=O)NCc2ccccc2F)s1	0	0
Cc1cccc(NC(NC(=O)N(C)C)C(Cl)(Cl)Cl)c1 (stereo not given)	0	0
COc1cccc(C2=N/C(=C/c3cc(OC)c(OC)c(OC)c3)C(=O)O2)c1	0	0
CC(=O)c1c(C)oc2c1c1c(c3ccccc32)OCN(C2CC(C)(C)NC(C)(C)C2)C1	78.1	0
CC(C)(C)n1nc2c(c1NC(=O)c1ccc([N+](=O)[O-])cc1)CSC2	66	0
Cc1ccc(C2CC(c3ccc(Br)cc3)n3ncnc3N2)cc1 (stereo not given)	53	0
COc1ccc(C(CC(=O)N2CCOCC2)c2c(OC)cc(OC)c3c(-c4ccccc4)cc(=O)oc23)cc1 (stereo not given)	0	0
Cc1noc(C)c1CC(=O)N1CCCn2cc(-c3ccccc3)nc21	53.1	0
Nc1cc(N)nc(SCCCSc2nc(N)cc(N)n2)n1	0	0
O=C(c1ccc(Sc2cccc(Cl)c2)c([N+](=O)[O-])c1)N1CCN(c2ccccn2)CC1	0	0
CCOc1ccc(N=C2C(=O)Nc3ccccc32)cc1	0	0
CC(C)C(=O)NC(c1ccc(N(C)C)cc1)c1ccc2cccnc2c1O (stereo not given)	100	0
CCc1ccc(C(=O)N2CCC(c3nc4cccnc4n3CCOC)C2)cc1 (stereo not given)	0	0
O=C(NCc1ccncc1)c1cc2sccc2n1CC1CC1	0	0
CCOc1cccc(OCCCOc2ccccc2C(C)=O)c1	0	0
O=C(c1ccccc1I)N1CCN(c2cccc(Cl)c2)CC1	77	0
Cc1ccc(NC(=O)N2CC3CCCN3c3ccccc32)cc1 (stereo not given)	59	0
CNC(=O)C1CN(C(=O)Nc2ccc(Br)cc2)CC12CCCC2 (stereo not given)	0	0
CC(C)C[C@@H](CSc1ccccc1)N1CCN(CCc2ccccc2)CCC1=O	88	0
Cc1ccc(-c2ccc(CN3C(CC(C)C)C(=O)N(Cc4cn(CCC5OCCO5)nn4)CCS3(=O)=O)cc2)cc1 (stereo not given)	0	0
CC1CN(S(=O)(=O)c2ccc(C(=O)Nc3nnc(-c4ccno4)o3)cc2)CC(C)O1 (stereo not given)	0	0
